Assay outcomes from PubChem.
HPGD inh – blocks human HPGD enzyme activity; P15428; purified HPGD, NADH fluorescence kinetic, PGE2 substrate; Potency, µM, hits mostly inhibitors; 150,000 compounds, 4.3% hits; AID 894
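20 nM HPGD preincubated 15 min at room temperature with compound in 50 mM Tris-HCl pH 8, 0.01% Tween 20. Started with 1 mM NAD+ and 30 uM prostaglandin E2; NADH fluorescence (360/450 nm) read 5 times over 30-s intervals, last minus first.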
PNC inhibitor – blocks assembly of the perinucleolar compartment; PC3M PTB-GFP, PNC prevalence imaging, 16 h; hits give low values; AID 2417; activity change (PNC), negative = inhibition, % at 10 µM; 140,000 compounds, 3.1% hits;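 active = readout at or below -70, meaning at least 70% loss of cells showing the perinucleolar compartment, a nuclear body marking cancer cells; inconclusive = readout between -30 and a set limit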
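Read-out is percentage of cells bearing a perinucleolar compartment, from automated 20x imaging of fixed, Hoechst-stained PC3M PTB-GFP cells. Cells were seeded 4 h, then exposed 16 h to compound (23 nl of library stock) in duplicate plates.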
ALDH1A1 block – blocks purified human ALDH1A1 activity; Purified ALDH1A1, NADH fluorescence, propionaldehyde substrate; Potency, µM (doses to about 75.3 µM), actives largely listed as inhibitors; 220,000 compounds, 7.3% hits; AID 1030
Target sequence (P00352 whole entry, looked up): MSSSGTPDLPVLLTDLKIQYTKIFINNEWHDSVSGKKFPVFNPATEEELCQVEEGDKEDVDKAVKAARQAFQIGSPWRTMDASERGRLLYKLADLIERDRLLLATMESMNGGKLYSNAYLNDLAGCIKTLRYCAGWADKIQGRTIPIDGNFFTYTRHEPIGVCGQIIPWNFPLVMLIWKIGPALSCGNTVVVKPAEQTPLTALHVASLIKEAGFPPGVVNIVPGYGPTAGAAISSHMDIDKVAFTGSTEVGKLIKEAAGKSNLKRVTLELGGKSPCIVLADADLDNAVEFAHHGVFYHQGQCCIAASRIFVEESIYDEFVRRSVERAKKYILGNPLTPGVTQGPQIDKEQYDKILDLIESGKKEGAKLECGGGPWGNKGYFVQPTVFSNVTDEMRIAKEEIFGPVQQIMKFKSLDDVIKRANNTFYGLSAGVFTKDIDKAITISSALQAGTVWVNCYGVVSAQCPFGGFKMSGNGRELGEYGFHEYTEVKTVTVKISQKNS
Lamin A splicing – changes lamin A minigene splicing in HeLa cells; HeLa LMNA splicing GFP/RFP minigene ratio, 48 h; Potency, µM (titrated, usually from 46.1 µM), most hits filed as inhibitors; 200,000 compounds, 0.01% hits; AID 1487; active = well fitted inhibition curve with a large enough effect in the signal ratio, with a control signal flat, not every such curve was filed as active; inconclusive = small, poorly fitted or top-dose-only effect, or effect the other way, or a change in a side signal; the % refers to the signal ratio
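S3 HeLa cells stably expressing lamin A-EGFP splicing minigene plus DsRed2, 600 cells/well, 48 h compound exposure at 37C. Laser-scanning cytometry; analysed as GFP (500-530 nm)/RFP (575-640 nm) total intensity ratio; 0.5% DMSO vehicle.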
IMPase inh – cell-permeable inhibitors of inositol monophosphatase (IMPase); CHO-M1 cells, IP1 accumulation, HTRF TR-FRET ratio; P97697; inhibition (IP1 accumulation), % at 46.1 µM; 120,000 tested, under 10 active; active = well fitted curve in the direction sought with a large enough effect in the signal ratio, not every such curve was filed as active; inconclusive = small, poorly fitted or top-dose-only effect, or a change in a side signal; inactive = no such curve, though single readings can be large or run the other way; the % refers to the signal ratio;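 also: cells stimulated with carbachol in lithium chloride buffer; higher means more IMPase inhibition seen as more IP1 and lower FRET ratio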
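CHO-M1, 2000 cells/well, cultured 16–30 h; cpd up to 46 uM; carbachol (50 uM solution, stimulation buffer w/ 50 mM LiCl, pH 7.4), 30 min 37C; IP-One TR-FRET, 10 min RT; Ex 320/Em 665, 620; Hill-fit AC50.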
KinaseGlo FLuc – blocks Kinase-Glo luciferase, a counter-screen artifact | Q27757 | Kinase-Glo luciferase, ATP luminescence, 8 min | Potency, µM (highest dose often 38.3 µM), most hits filed as inhibitors | 200,000 compounds, 0.28% hits | AID 1379; active = well fitted inhibition curve with a large enough effect; inconclusive = small, poorly fitted or top-dose-only effect; also: nearly all actives have a fitted effect of over 60% in size
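Compounds were added to a substrate mix at pH 7.2 (50 mM imidazole, 10 uM ATP, within the enzyme's linear range), followed by Kinase-Glo detection reagent; luminescence was measured after 8 minutes at ambient temperature.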
A number is an active result; ! = a repeat was not active; [ ] = remark or other dose. The list is not random: actives were taken first. Their share in the collection is about 10%. Unless noted, calls follow the shape of the dose curve; as a rule, active = well fitted inhibition curve with a large enough effect (not every such curve was filed as active); inconclusive = small, poorly fitted or top-dose-only effect, or another doubt; inactive = no such curve, though single readings can be large or run the other way.

Screening Cc1c(C(=O)NCc2ccc(F)cc2)oc2ccc(S(=O)(=O)N3CCCCC3)cc12 returned Lamin A splicing inactive.
For CCOC(=O)N1CCN(C(=O)c2ccc(CNS(=O)(=O)c3ccc(OC)cc3)cc2)CC1 the results were HPGD inh inactive, PNC inhibitor inactive, ALDH1A1 block inactive, Lamin A splicing inactive, IMPase inh inactive and KinaseGlo FLuc inactive.
Screening O=C(CSc1nnc([C@@H]2CCCN2)o1)c1ccc(Cl)cc1 returned HPGD inh inactive, PNC inhibitor inactive, ALDH1A1 block 22µM, Lamin A splicing inactive, IMPase inh inactive and KinaseGlo FLuc inactive.
`COC(=O)c1cn[nH]c1NC(=S)Nc1ccc(C)cc1Cl` gave HPGD inh inactive, PNC inhibitor inactive, ALDH1A1 block 7.9µM, Lamin A splicing inactive, IMPase inh inactive and KinaseGlo FLuc inactive.
Screening Cc1cccc(NC(=O)CN2C(=O)CCn3nc(-c4cccn4C)cc32)c1C returned Lamin A splicing inactive.
For COc1ccccc1OCC(=O)NCCS(=O)(=O)N1CCN(c2ccccc2OC)CC1 the results were Lamin A splicing inactive.
For O=C(O)/C=C\c1cnc[nH]1 the results were IMPase inh inactive.
For CC(=O)OC/C=C(C)/C=C/C=C(C)/C=C/C1=C(C)CCCC1(C)C the results were HPGD inh inactive, ALDH1A1 block 22.4µM! and KinaseGlo FLuc inactive.
For CN(C)CC#Cc1cncc(C(=O)NNC(=O)Nc2ccc(Cl)cc2)c1 the results were ALDH1A1 block 25µM and Lamin A splicing inconclusive.
`CCOc1ccc(NC(=O)c2sc(-n3nc(C)c(CCC(C)C)c3C)nc2C)cc1` gave Lamin A splicing inactive.
For O=C(CN1C(=O)S/C(=C/c2ccncc2)C1=O)N1CCOCC1 the results were HPGD inh inactive, PNC inhibitor inconclusive, ALDH1A1 block 25µM, Lamin A splicing inactive and KinaseGlo FLuc inactive.
Screening COc1cc(/C=C2\SC(N)=NC2=O)ccc1OCC(=O)Nc1ccc(C)cc1 returned HPGD inh 4.5µM, PNC inhibitor inactive, ALDH1A1 block inactive, Lamin A splicing inconclusive, IMPase inh inactive and KinaseGlo FLuc inactive.
Screening O=C(O)CCC(=O)N1CCc2cc(S(=O)(=O)NCc3cccs3)ccc21 returned HPGD inh 25µM, PNC inhibitor inactive, ALDH1A1 block inactive, Lamin A splicing inactive, IMPase inh inactive and KinaseGlo FLuc inactive.
Screening O=S(=O)(c1cccc2c(S(=O)(=O)N3CCCC3)cccc12)N1CCCC1 returned HPGD inh inactive, PNC inhibitor -129, ALDH1A1 block inactive, Lamin A splicing inactive, IMPase inh inactive and KinaseGlo FLuc inactive.
For C=C1c2cccc(O)c2C(O)=C2C(=O)[C@]3(O)C(O)=C(C(N)=O)C(=O)C(N(C)C)C3C(O)C12 (stereo not given in full) the results were HPGD inh 15.8µM, ALDH1A1 block inactive and KinaseGlo FLuc inactive.
Screening O=C(Nc1cccc(S(=O)(=O)Nc2ccccc2F)c1)c1ccc2ccccc2n1 returned ALDH1A1 block 3.2µM, Lamin A splicing inactive and KinaseGlo FLuc inactive.
`O=C(CSc1nc2c(sc3ccccc32)c(=O)n1-c1ccccc1)NCc1ccco1` gave HPGD inh inactive, PNC inhibitor inconclusive, ALDH1A1 block 11.2µM, Lamin A splicing inconclusive and KinaseGlo FLuc inactive.
Cn1c(SCC(=O)c2ccccc2)nnc1C1CC1 was read as HPGD inh inactive, PNC inhibitor inactive, ALDH1A1 block inconclusive, Lamin A splicing inactive, IMPase inh inactive and KinaseGlo FLuc inactive.
`COc1ccc(OCC(O)CN2CCN(c3ncccn3)CC2)cc1` (stereo not given) gave HPGD inh inactive, PNC inhibitor -122, ALDH1A1 block inactive, Lamin A splicing inactive and KinaseGlo FLuc inactive.
Screening Cc1c(-c2ccc(O)cc2)nn(-c2ccc(O)cc2)c1-c1ccc(OCCN2CCCCC2)cc1 returned HPGD inh inactive, ALDH1A1 block inconclusive, IMPase inh inactive and KinaseGlo FLuc inactive.
Screening N#CC1=C(N)NC(SCc2ccc(F)cc2)=C(C#N)C12CCCCC2 returned HPGD inh inactive, PNC inhibitor inactive, ALDH1A1 block inconclusive, Lamin A splicing inactive, IMPase inh inactive and KinaseGlo FLuc inactive.
`Cc1ccc(-c2nn(-c3ccccc3)cc2C(=O)N2CCOCC2)cc1C` gave ALDH1A1 block 10µM, Lamin A splicing inactive and KinaseGlo FLuc inactive.
For O=C1NC(=NCc2ccccc2)S/C1=C/c1ccc(O)cc1 the results were HPGD inh 2.82µM, PNC inhibitor inactive, ALDH1A1 block inactive, Lamin A splicing inactive and KinaseGlo FLuc inactive.
For Cc1c(C(=O)NN)nc2ccccn12 the results were HPGD inh inactive, PNC inhibitor inactive, ALDH1A1 block 4.47µM, Lamin A splicing inactive, IMPase inh inactive and KinaseGlo FLuc inactive.
Screening COc1ccc(CCNC(=O)c2ccc3nc(Cc4ccccc4)oc3c2)cc1OC returned Lamin A splicing inactive.
COc1ccc(C(=O)N2CC(=O)N(CCc3ccccc3)C(=O)C2)cc1OC was read as HPGD inh inactive, PNC inhibitor inactive, ALDH1A1 block inactive, Lamin A splicing inactive, IMPase inh inactive and KinaseGlo FLuc inactive.
C=CCOc1ccc(CNc2nccs2)cc1OCC was read as HPGD inh inactive, PNC inhibitor inactive, ALDH1A1 block inconclusive, Lamin A splicing inactive, IMPase inh inactive and KinaseGlo FLuc inactive.
For O=C1/C(=C/c2ccc(C(=O)O)cc2)CCC/C1=C\c1ccc(C(=O)O)cc1 the results were HPGD inh 20µM, PNC inhibitor -93, ALDH1A1 block inactive, Lamin A splicing inactive and KinaseGlo FLuc inactive.
C[C@@](N)(Cc1ccc(O)c(O)c1)C(=O)O was read as HPGD inh inconclusive, ALDH1A1 block inactive, Lamin A splicing inconclusive, IMPase inh inactive and KinaseGlo FLuc inactive.
COC(=O)c1sc2nc3c(cc2c1N)C(=O)CC(C)(C)C3 was read as HPGD inh inactive, PNC inhibitor inactive, ALDH1A1 block 0.89µM, Lamin A splicing inactive, IMPase inh inactive and KinaseGlo FLuc inactive.
For CCOC(=O)C1=C(c2ccccc2)N=C2SCC(=O)N2C1c1ccc2c(c1)OCO2 (stereo not given) the results were HPGD inh inactive, PNC inhibitor inconclusive, ALDH1A1 block 13µM, Lamin A splicing inactive, IMPase inh inactive and KinaseGlo FLuc inactive.
Screening COc1cccc(C(=O)NC(=S)Nc2ccc(Cl)c(C(=O)O)c2)c1 returned HPGD inh inactive, PNC inhibitor inactive, ALDH1A1 block inconclusive, Lamin A splicing inactive, IMPase inh inactive and KinaseGlo FLuc inactive.
CCn1c(SCC(=O)N/N=C/c2ccc(C)o2)nnc1-c1ccccc1 was read as HPGD inh inconclusive, PNC inhibitor inactive, ALDH1A1 block 11µM, Lamin A splicing inactive, IMPase inh inactive and KinaseGlo FLuc inactive.
